This note sets out measurements from PubChem BioAssay AID2156 (Johns Hopkins Ion Channel Center, 2009).

Each structure is given as a SMILES string. In all, about 310,000 compounds went through this assay and about 3,400 (1.1%) were called active.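 Rule for the calls: active = fluorescence ratio B-score at most minus 3 library SDs, with starting brightness B-score within 2 library SDs (cut at about -5.5 in these data); inactive = the rest, inconclusive results apart.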 What follows is part of a selection rich in actives, with near analogues and random picks from the rest.

Potassium voltage-gated channel subfamily KQT member 2 (Rattus norvegicus), sequence (O88943 whole entry, looked up): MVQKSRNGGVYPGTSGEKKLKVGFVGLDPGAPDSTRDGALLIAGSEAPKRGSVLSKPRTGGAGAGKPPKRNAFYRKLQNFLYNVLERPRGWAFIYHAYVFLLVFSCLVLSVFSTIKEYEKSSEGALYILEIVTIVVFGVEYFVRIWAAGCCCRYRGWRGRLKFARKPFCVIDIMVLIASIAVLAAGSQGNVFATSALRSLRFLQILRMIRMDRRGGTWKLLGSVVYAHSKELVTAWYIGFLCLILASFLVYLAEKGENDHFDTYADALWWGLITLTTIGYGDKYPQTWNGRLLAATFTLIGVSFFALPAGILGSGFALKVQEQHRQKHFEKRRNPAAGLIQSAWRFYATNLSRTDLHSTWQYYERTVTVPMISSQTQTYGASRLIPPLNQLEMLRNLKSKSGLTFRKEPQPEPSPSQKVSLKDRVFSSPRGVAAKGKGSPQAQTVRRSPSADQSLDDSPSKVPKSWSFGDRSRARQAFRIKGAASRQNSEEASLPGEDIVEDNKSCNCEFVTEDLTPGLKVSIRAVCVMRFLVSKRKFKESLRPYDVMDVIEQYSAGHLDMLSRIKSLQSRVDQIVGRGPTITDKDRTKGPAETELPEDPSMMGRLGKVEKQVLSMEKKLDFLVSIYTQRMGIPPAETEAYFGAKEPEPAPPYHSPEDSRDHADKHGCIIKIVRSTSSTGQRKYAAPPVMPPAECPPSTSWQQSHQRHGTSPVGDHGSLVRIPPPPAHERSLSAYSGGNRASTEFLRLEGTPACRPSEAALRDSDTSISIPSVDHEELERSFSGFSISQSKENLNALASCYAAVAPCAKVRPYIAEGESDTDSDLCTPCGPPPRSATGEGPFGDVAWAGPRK

This assay addresses Potassium voltage-gated channel subfamily KQT member 2 (Rattus norvegicus) (UniProt O88943). Put plainly: rat KCNQ2 potassium channel inhibitors, primary screen, cell-based, CHO-K1, FluxOR thallium flux, B-score (AID 2156). Conditions: 20 min, at 10 µM; stronger effect = lower value.
As for `COc1ccc(-c2nnc(SCC(=O)Nc3cccnc3Cl)n2C)cc1`, the B-score entry was “inactive”. Next, `O=C1c2oc3ccc(Br)cc3c(=O)c2C(c2cccc(F)c2)N1CCO` (configuration not stated): -4.46 (inactive).

Take `CCc1ccc(C(=O)NC(=S)Nc2ccccc2N2CCOCC2)cc1`: the B-score is -5.43 (inactive). In the case of `COc1cc(N)c(Cl)cc1C(=O)OCC(=O)c1ccc2c(c1)NC(=O)CO2` it was “inactive”.

As for `COc1ccccc1-c1n[nH]c2c1[C@H](C)CC[C@H]2C(C)C`, the B-score is -10.1 (active). Next, `CC1CCCCC1NC(=O)c1cc(=O)[nH]c2ccccc12` (configuration not stated): -0.66 (inactive); `CN(CC(=O)Nc1cccc(F)c1)C(=O)C1CSC2(C)CCC(=O)N12` (configuration not stated): -0.47 (inactive). With `CCN(CC(=O)Nc1cc(Cl)ccc1C)C(=O)CN1C(=O)NC2(CCCC2)C1=O`, the B-score was -0.62 (inactive). Next, `O=C(CSc1nc2ccccc2o1)N1c2ccccc2Sc2ccc(Cl)cc21`: -3.87 (inactive); `Cc1ccc(C(C)C)cc1OCC(=O)Nc1ccccc1N1CCCC1`: -8.31 (active); `O=C1OC(c2ccc(Cl)cc2)=N/C1=C\c1cccnc1`: -0.06 (inactive). Next, `Cc1cc(C)c(S(=O)(=O)N2CCCC2CNC(=O)c2ccc3c(c2)OCO3)c(C)c1` (configuration not stated): -3.59 (inactive). With `CC1CN(C(=O)COC(=O)c2cccc(NS(=O)(=O)c3ccccc3)c2)CC(C)O1` (configuration not stated), the B-score result is “inactive”. As for `O=C(Nc1ccccc1Cl)Nn1cnnc1`, the B-score entry is “inactive”. In the case of `O=C(c1cncc(Br)c1)N1CCN(c2ccc([N+](=O)[O-])cc2)CC1` it was -4.15 (inactive); in that of `CCOC(=O)C1CCN(C(c2cc3cc(C)cc(C)c3[nH]c2=O)c2nnnn2C2CCCCC2)CC1` (configuration not stated), -1.94 (inactive). Next, `Cc1ccc(C(=O)CSc2ccccc2C(=O)O)cc1`: “inactive”; `COc1ccccc1CCNC(=O)CN1C(=O)NC2(CCCC2)C1=O`: “inactive”; `CCOc1ccc(C(CC(=O)O)NC(=O)Cc2ccccc2)cc1OC` (configuration not stated): -0.84 (inactive). Next, `Cc1ccnc(NC(=O)CCC(=O)N(CC(=O)NCc2ccccc2)Cc2ccco2)c1`: -0.05 (inactive); `Brc1cnc2ccccc2c1N1CCCCC1`: “inactive”. On to `O=C(NCc1ccccn1)Nc1ccc(Cl)cc1`, for which the B-score entry was “inactive”.

On to `Nc1ccccc1SCc1cc([N+](=O)[O-])cc2c1OCOC2`, for which the B-score was -0.29 (inactive). In the case of `CN1CCN(S(=O)(=O)c2ccc(Nc3ccc(F)cc3)nc2)CC1` it was -0.21 (inactive); in that of `Cc1cc(C(=O)Nc2ccccc2N2CCOCC2)c2ccccc2n1`, -6.19 (active); in that of `CCCc1nc(SCC(=O)Nc2ccc(S(=O)(=O)N(C)C)cc2)c2ccccc2n1`, “inactive”. In the case of `COc1ccc(F)cc1S(=O)(=O)NCC(c1ccc2c(c1)OCO2)N1CCN(C)CC1` (configuration not stated) it was -0.58 (inactive); in that of `CSc1ccc(/C=C2\NC(=O)NC2=O)cc1`, “inactive”; in that of `CNS(=O)(=O)c1cccc(C(=O)NCC2CCCCC2)c1`, “inactive”. Next, `O=C(COC(=O)c1ccccc1Br)Nc1nnc(-c2ccccc2)o1`: -0.06 (inactive). Turning to `COc1cccc(-c2cnc(OC(C)(C)C)nc2OC(C)(C)C)c1`, the B-score was -7.02 (active).

In the case of `CCOC(=O)c1c(NC(=O)CSc2cn(CC)c3ccccc23)sc2c1CCC2`, the B-score is -7.2 (active). In the case of `CCOC(=O)C1CCc2nc3ccccc3c(=O)n21` (configuration not stated) it was “inactive”; in that of `CC(=O)N1CCN(C(=O)c2cc(-c3ccc(C)o3)nc3ccccc23)CC1`, “inactive”. Next, `COc1ccc(NC(=O)CN(C)C(=O)/C=C/c2cn(Cc3ccccc3)nc2-c2cccnc2)cc1`: -0.04 (inactive); `CCOC(=O)C1CCN(C(=O)Nc2ccc(C)c(Cl)c2)CC1`: “inactive”. In the case of `CC1CN(c2nc(-c3ccccc3)nnc2-c2ccccc2)CC(C)O1` (configuration not stated) it was -6.3 (active); in that of `CCOc1cc(N2CCOCC2)c(OCC)cc1NC(=O)COc1cccc2cccnc12`, -3.14 (inactive); in that of `Cc1cccc(C(=O)OC(C)C(=O)NC2CCCc3ccccc32)c1O` (configuration not stated), -7.78 (active).

Regarding `CC(Cc1ccccc1)C(=O)N(C)Cc1ccccc1` (configuration not stated), the B-score was -0.83 (inactive). In the case of `Cc1ccc(C(=O)c2c(NC(=O)c3ccccc3)sc(C)c2C)cc1` it was -7.48 (active); in that of `O=C(COC(=O)Cn1[nH]c(=O)c2ccccc2c1=O)Nc1c(Cl)cccc1C(F)(F)F`, “inactive”. Next, `O=C(Nc1cccc(F)c1)NC1CCCc2ccccc21` (configuration not stated): -5.61 (active); `Cc1cccc(N(Cc2ccccc2)C(=O)c2cc(S(=O)(=O)N3CCOCC3)ccc2F)c1`: “inactive”; `CCOC(=O)CSc1nnc(-c2ccco2)n1C`: “inactive”. In the case of `COc1cc(C(=O)NCC(=O)N2CC=C(c3ccccc3)CC2)cc(OC)c1OC` it was “inactive”.

As to `COc1cc(C(=O)Nc2oc(-c3ccccc3)c(-c3ccccc3)c2C#N)cc(OC)c1OC`, the B-score is -6.31 (active). Next, `CN(c1ccc(OCC(=O)O)cc1)S(=O)(=O)c1ccc2ccccc2c1`: -1.18 (inactive). As to `CCOc1ncccc1C(=O)NNC(=O)c1cccc(S(=O)(=O)Nc2ccccc2OC)c1`, the B-score result was “inactive”.

For the compound `CCOc1ccc2ccccc2c1/C=N/NC(=O)c1c(C)cc(C)[nH]c1=O`, the B-score was -2 (inactive). Next, `CC(=O)N1CCN(C(=O)c2cc(-c3ccc(Cl)s3)nc3ccccc23)CC1`: “inactive”; `COc1cc(C(=O)N(C)Cc2cccc(OC)c2OC)ccc1OCC(=O)Nc1cccc(C(F)(F)F)c1`: -4.11 (inactive); `Cc1ccccc1C(=O)Nc1ccccc1NC(=O)c1ccccc1C`: “inactive”.

Turning to `COc1ccccc1NC(=O)C(C)OC(=O)c1ccc(-n2cnnn2)cc1` (configuration not stated), the B-score entry is “inactive”. As to `CC(Oc1ccc(F)cc1)C(=O)N1CCN(c2ncccn2)CC1` (configuration not stated), the B-score entry is “inactive”. In the case of `Cc1cccc(C)c1NC(=O)CNC(=O)c1c(C)nn(-c2ccccc2)c1C` it was -1.69 (inactive).

As to `COc1ccc(-c2[nH]nc(-c3ccccc3)c2-c2nc3ccccc3[nH]2)cc1`, the B-score was -7.31 (active).

For `O=C(NCC1CCCO1)c1cc2c([nH]c3ccccc32)c(-c2ccc(F)cc2)n1` (configuration not stated), the B-score is -8.97 (active).

Turning to `O=C(Nc1ccccc1)N1CCN(C(=O)Nc2ccccc2)CC1`, the B-score result was “inactive”.

Consider `OC(COc1cccc2ccccc12)CN1CCN(c2ccccn2)CC1` (configuration not stated), for which the B-score entry is “inactive”. Next, `COc1ccccc1NC(=O)[C@H](COCc1ccccc1)NC(=O)OC(C)(C)C`: -6.32 (active); `Cc1nn(C)c(C)c1NS(=O)(=O)c1ccc(OC(F)(F)F)cc1`: “inactive”; `CCN(C(=O)COC(=O)c1sccc1C)c1c(N)n(Cc2ccccc2)c(=O)[nH]c1=O`: “inactive”. Regarding `COC(=O)[C@@]12CCCN1[C@H](c1ccc(-c3ccc(F)cc3)c(OC)c1)[C@H]1C(=O)N(C)C(=O)[C@H]12`, the B-score entry was “inactive”. Next, `CCC/C=C(\CCC)C(NC(=O)Cc1ccccc1)c1ccc(C(=O)OC)cc1` (configuration not stated): -7.39 (active); `O=C(CN1CCN(c2ccc(O)cc2)CC1)Nc1cc(S(=O)(=O)N2CCOCC2)ccc1Cl`: -0.82 (inactive); `COc1ccc(-c2csc3ncnc(N4CCN(S(=O)(=O)c5cccc(F)c5)CC4)c23)cc1`: -2.13 (inactive). In the case of `COc1ccc(OC)c(C(=O)c2ccc(Cl)cc2)c1` it was “inactive”. Next, `CC(=O)Nc1ccc(NC(=O)CSc2nnnn2C2CCCCC2)cc1`: -0.45 (inactive); `CCC1(c2ccccc2)NC(=O)N(CC(=O)Nc2ccccc2C(=O)NC2CCCC2)C1=O` (configuration not stated): “inactive”.

Consider `COc1ccc(C(=O)NC2CCCc3c2cnn3-c2cccc(C)c2C)c(OC)n1` (configuration not stated), for which the B-score is -6.25 (active). In the case of `Nc1c(C(=O)Nc2ccc3c(c2)OCCO3)nnn1Cc1ccccc1` it was -0.47 (inactive). In the case of `Cc1cccc(N2CCN(C(c3ccccc3)c3nnnn3CC3CCCO3)CC2)c1C` (configuration not stated) it was -1.18 (inactive); in that of `CC(Oc1ccc(Br)cc1)C(=O)NCC(c1ccco1)N1CCCCC1` (configuration not stated), -2.11 (inactive); in that of `CN(C)Cc1ccccc1C1(O)c2ccccc2CSc2ccccc21` (configuration not stated), -7.67 (active). As for `C=CCn1c(SCC(=O)NCC2CCCO2)nc2sc(C)c(C)c2c1=O` (configuration not stated), the B-score result is “inactive”. For `Cc1ccc(-c2nn(-c3ccccc3)cc2CN(Cc2ccccc2)C(=O)CCC(=O)O)o1`, the B-score result was “inactive”. In the case of `Cc1cc(Nc2ccc(Br)cc2)nc2ccccc12` it was “inactive”. Turning to `O=C(Nc1cc(Cl)ccc1N1CCOCC1)c1ccc(N2CCCC2=O)cc1`, the B-score result was “inactive”.

`COc1ccc(NC(=O)N2CCCC2C(=O)NCc2ccccc2Cl)cc1` (configuration not stated): the B-score was -1.43 (inactive). Next, `CSCc1cc(N(C)C)nc(SCc2ccc(Cl)cc2Cl)n1`: -9.71 (active); `O=C1Nc2cc(C(=O)N3CCC(N4CCCCC4)CC3)ccc2S/C1=C\c1ccccc1`: -6.65 (active). Next, `COc1ccc(NS(=O)(=O)c2ccc(C)c(C(=O)NCC(c3cccs3)N3CCOCC3)c2)cc1` (configuration not stated): -0.42 (inactive); `COC(=O)c1ccc(C(NC(=O)OCc2ccccc2)/C(F)=C/[C@@H](C)C(=O)O)cc1` (some centres not stated): -1.01 (inactive); `Cc1ccc(S(=O)(=O)CC(=O)NC(C)c2ccccc2)cc1` (configuration not stated): -0.01 (inactive). Next, `Cc1ccc2nc(NC(=O)CSc3nc(=O)n(CCCN(C)C)c4c3CCC4)sc2c1`: “inactive”; `Cc1c(NC(=O)C(C)OC(=O)c2c3c(nc4ccccc24)CCC(C)C3)c(=O)n(-c2ccccc2)n1C` (configuration not stated): “inactive”; `CC(OC(=O)CCCc1c[nH]c2ccccc12)C(=O)Nc1ccc(S(N)(=O)=O)cc1` (configuration not stated): -1.39 (inactive). Regarding `CCN(CC(=O)Nc1ccc(NC(C)=O)cc1)C(=O)C1CC(=O)N(Cc2ccc(C)cc2)C1` (configuration not stated), the B-score is -0.36 (inactive). On to `COc1cccc(-c2nc(S(=O)(=O)c3ccccc3)c(N3CCOCC3)o2)c1`, for which the B-score entry was “inactive”. In the case of `COc1ccc(C2CC(c3cccs3)=NN2C(=O)CCC(=O)O)cc1OC` (configuration not stated) it was “inactive”; in that of `CN(C(=O)CN1C(=O)NC(C)(CCc2ccccc2)C1=O)c1ccccc1` (configuration not stated), “inactive”.
